# According to PubChem BioAssay (Tox21):
# Activity calls are given as the source filed them. Entries that show only a call come without a potency. Calls follow the shape of the full dose curve.
# Molecular target: Gonadotropin-releasing hormone receptor (Homo sapiens) (UniProt P30968)
# Experiment: Human gonadotropin-releasing hormone receptor (GnRHR) small molecule agonists, calcium flux assay in GnRHR-HEK293 cells (AID 1920063); also: nearly all actives have a fitted effect of over 35% in size
# Conditions: calcium flux fluorescence, agonist mode; series mostly up to 57.6 µM
# Description: National Center for Advancing Translational Sciences [NCATS]
# Division of Preclinical Innovation [DPI]
# U.S. Environmental Protection Agency [EPA]
# National Institutes of Environmental Health Sciences [NIEHS]
# National Toxicology Program [NTP]
# U.S. Food and Drug Administration [FDA]
# Gonadotropin-releasing hormone receptor (GnRHR) is a G-protein-coupled receptor (GPCR) and acts (through phospholipase C) to increase intracellular inositol trisphosphate and then release intracellular calcium stores. Cell-based GnRHR-Hek293 calcium influx assay is using HEK293 cells that have been genetically engineered to express the human GnRHR, which activity can be measured by calcium signaling. A compound/drug can activate (agonist) GnRHR that can be monitored by levels of intracellular calcium.
# GnRHR-HEK293 cells developed by Codex Corp contain human GnRHR reporter gene, which was stably integrated into HEK 293 cells. The compound activation can be detected by fluorescence intensity via calcium flux assay. This cell line has been used to screen the Tox21 10K compound library to identify GnRHR agonists.
# GnRHR-Hek293 cells were dispensed at 1500cells/4uL/well in 1536-well black wall/clear bottom plates using a multidrop dispenser. After the assay plates were incubated at a 37 C/5% CO2 incubator for 18 hours, 4 uL of Calcium Dye Solution was added to each well. The plates were incubated at 37 C for 1 hour. For agonist mode, 23 nL of compounds dissolved in DMSO, positive controls or DMSO only was transferred to the assay plate by a pin tool station. The fluorescence intensity in the plates was measured using FDSS 7000EX kinetic plate reader with a filter set of Ex/Em=480/540 for 3 min at 1 sec intervals. Each test compound was measured at 15 concentrations and in triplicates.
# Potency is read from the fitted curve at half-maximal effect.
# Gonadotropin-releasing hormone receptor (Homo sapiens), sequence (P30968 whole entry, looked up): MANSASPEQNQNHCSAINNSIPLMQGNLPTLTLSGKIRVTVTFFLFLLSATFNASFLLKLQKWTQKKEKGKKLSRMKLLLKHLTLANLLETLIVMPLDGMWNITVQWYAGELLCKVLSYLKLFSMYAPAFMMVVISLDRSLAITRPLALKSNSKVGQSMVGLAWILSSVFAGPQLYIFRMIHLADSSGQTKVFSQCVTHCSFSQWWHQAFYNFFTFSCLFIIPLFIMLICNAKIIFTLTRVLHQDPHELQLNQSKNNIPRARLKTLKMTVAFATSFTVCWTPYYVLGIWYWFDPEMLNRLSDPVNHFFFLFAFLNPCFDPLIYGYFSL
row,SMILES,Potency
1,NCCOCCO,inactive
2,CCCCOCCOCCO,inactive
3,Cc1cccc(Nc2cc(Cl)nc(SCC(=O)O)n2)c1C,inactive
4,COc1ccc(O)cc1,inactive
5,CCCCC1(COC(=O)CCC(=O)O)C(=O)N(c2ccccc2)N(c2ccccc2)C1=O,inactive
6,CC1Cc2ccccc2N1NC(=O)c1ccc(Cl)c(S(N)(=O)=O)c1 (stereo not given),inactive
7,c1ccc2c(c1)Cc1ccccc1-2,inactive
8,CCCCC(C=O)CC (stereo not given),inactive
9,Nc1c2c(nc3ccccc13)CCCC2,inactive
10,Oc1cccc(O)c1,inactive
11,O=S(=O)(O)c1ccc2cc(O)ccc2c1,inactive
12,CC1(C)[C@@H](O[C@H]2O[C@H](C(=O)O)[C@@H](O)[C@H](O)[C@H]2O[C@@H]2O[C@H](C(=O)O)[C@@H](O)[C@H](O)[C@H]2O)CC[C@]2(C)[C@H]3C(=O)C=C4[C@@H]5C[C@@](C)(C(=O)O)CC[C@]5(C)CC[C@@]4(C)[C@]3(C)CC[C@@H]12,inactive
13,CNC(=O)Oc1ccc2c(c1)[C@]1(C)CCN(C)[C@@H]1N2C,inactive
14,Cn1cc[nH]c1=S,inactive
15,CCCCNS(=O)(=O)c1ccccc1,inactive
16,N#Cc1ccccc1,inactive
17,ClC/C=C/CCl,inactive
18,Brc1cc(Oc2cc(Br)c(Br)c(Br)c2Br)c(Br)c(Br)c1Br,inactive
19,CCc1nc(N)nc(N)c1-c1ccc(Cl)cc1,39.5 µM (active)
20,O=S1(=O)CC=CC1,inactive

row,SMILES,Potency
1,Cc1ncc[nH]1,inactive
2,C[C@]12C[C@H](O)[C@H]3[C@@H](CCC4=CC(=O)CC[C@@]43C)[C@@H]1CC[C@@H]2C(=O)CO,inactive
3,CC(=O)CC(c1ccccc1)c1c(O)c2ccccc2oc1=O (stereo not given),inactive
4,Nc1ccccc1[N+](=O)[O-],inactive
5,CC(C)=CCO,inactive
6,COC1=CC(=O)C[C@@H](C)[C@]12Oc1c(Cl)c(OC)cc(OC)c1C2=O,inactive
7,CC(=O)OCC(COC(C)=O)OC(C)=O,inactive
8,c1cc(-c2ccncc2)ccn1,inactive
9,O=NO,inactive
10,CN/C(=C\[N+](=O)[O-])NCCSCc1csc(CN(C)C)n1,inactive
11,CCNc1cccc(C)c1,inactive
12,C=CCOC(=O)C(=C)C,inactive
13,CCOC(=O)CC(=O)OCC,inactive
14,CC(C)Cc1ccccc1,inactive
15,C=CCCCCCCCCC(=O)O,inactive
16,CCCCCCC(C)O (stereo not given),inactive
17,C=CCc1ccc(OC)c(OC)c1,inactive
18,N[C@@H](Cc1cc(I)c(Oc2cc(I)c(O)c(I)c2)c(I)c1)C(=O)O,inactive
19,CCCCCNCCCCC,inactive
20,NC(=O)c1cccnc1,inactive
